# Measurements published in the supplement of paper PMC12645437, “Orthogonal IMiD-Degron Pairs Induce Selective Protein Degradation in Cells” (ACS Chemical Biology, 2025).
# The full ranking holds about 8,300 sequences; the median of “log2 fold change of degron read counts, EGFP-low vs EGFP+ sorted cells (limma voom), compound-induced degradation” is about -1.1, and the highest 2% start at about 3.2. What follows is part of a selection rich in the highest values, with near analogues and random picks from the rest.
# Target: T1, CRBN, Q96SW2
# T1 chain: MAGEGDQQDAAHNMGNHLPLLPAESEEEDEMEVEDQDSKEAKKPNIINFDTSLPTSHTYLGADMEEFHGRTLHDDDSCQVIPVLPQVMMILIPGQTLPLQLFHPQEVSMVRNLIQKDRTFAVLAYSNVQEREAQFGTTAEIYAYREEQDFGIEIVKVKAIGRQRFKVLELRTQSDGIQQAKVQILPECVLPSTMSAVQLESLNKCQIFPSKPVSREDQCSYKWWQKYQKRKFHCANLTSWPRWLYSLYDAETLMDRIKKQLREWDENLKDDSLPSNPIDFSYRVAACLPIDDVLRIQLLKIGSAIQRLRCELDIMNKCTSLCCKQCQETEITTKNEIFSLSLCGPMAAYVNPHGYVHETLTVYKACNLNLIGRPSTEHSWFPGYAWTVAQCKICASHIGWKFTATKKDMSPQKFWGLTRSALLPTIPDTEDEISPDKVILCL
# Assay: log2 fold change of degron read counts, EGFP-low vs EGFP+ sorted cells (limma voom), compound-induced degradation; higher = more compound-induced degradation of the degron-EGFP fusion; degrons are variants of IKZF1/3 zinc finger 2; compound dose not given here
# Settings: Jurkat, 18 h
# [1] = compound: compound 19 (5-tert-butyl-thalidomide)
# [2] = compound: compound 22 (5-morpholino-thalidomide)
# [3] = compound: compound 33 (diphenyl IMiD analogue)
# 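Also: pooled lentiviral library of zinc finger degron-EGFP fusions in mCherry-positive Jurkat cells, FACS-sorted after compound exposure, with degron abundance counted by next-generation sequencing.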
Sequence,log2 fold change of degron read counts [1],log2 fold change of degron read counts [2],log2 fold change of degron read counts [3],log2 fold change of degron read counts (compound: thalidomide)
"FCCPVCGAPFTQKGNLLRHIKL [46F_47C_49P_50V_52G_53A_54P_55F_67L_, Q9UKT9]",3.13,2.6,1.7,2.1
"FICNVCGAPFTQKGNLLRHIKL [46F_47I_49N_50V_52G_53A_54P_55F_67L_, Q9UKT9]",-0.34,2.49,1.6,2.07
"FICPVCGAPFTQKGNLLRHIKL [46F_47I_49P_50V_52G_53A_54P_55F_67L_, Q9UKT9]",1.18,3.94,2.58,3.08
"FSCPVCGAPFTQKGNLLRHIKL [46F_47S_49P_50V_52G_53A_54P_55F_67L_, Q9UKT9]",3.04,2.37,1.65,2.12
"FACPVCGAPFTQKGNLLRHIKL [46F_47A_49P_50V_52G_53A_54P_55F_67L_, Q9UKT9]",3.58,2.58,1.07,2.23
"FICDVCGAPFTQKGNLLRHIKL [46F_47I_49D_50V_52G_53A_54P_55F_67L_, Q9UKT9]",-0.148,3.08,1.53,1.67
"FGCPVCGAPFTQKGNLLRHIKL [46F_47G_49P_50V_52G_53A_54P_55F_67L_, Q9UKT9]",3.34,1.9,1.27,0.43
"FKCPVCGAPFTQKGNLLRHIKL [46F_47K_49P_50V_52G_53A_54P_55F_67L_, Q9UKT9]",2.06,1.94,0.0815,2.39
"FDCPVCGAPFTQKGNLLRHIKL [46F_47D_49P_50V_52G_53A_54P_55F_67L_, Q9UKT9]",2.39,0.488,0.886,1.55
"FLCPVCGAPFTQKGNLLRHIKL [46F_47L_49P_50V_52G_53A_54P_55F_67L_, Q9UKT9]",1.29,2.67,2.93,3.41
"FGCNVCGAPFTQKGNLLRHIKL [46F_47G_49N_50V_52G_53A_54P_55F_67L_, Q9UKT9]",-0.996,-1.44,-1.2,-1.32
"FDCPICGHFFTQKGNLLRHIKL [46F_47D_49P_50I_52G_53H_54F_55F_67L_, Q9UKT9]",-1.89,-2.22,-1.79,-1.75
"FICDVCGAWFTQKGNLLRHIKL [46F_47I_49D_50V_52G_53A_54W_55F_67L_, Q9UKT9]",-2.55,-1.74,-0.491,-1.83
"FMCPQCGARFTQKGNLLRHIKL [46F_47M_49P_50Q_52G_53A_54R_55F_67L_, Q9UKT9]",-1.45,-1.19,0.32,-0.605
"FGCNVCGAEFTQKGNLLRHIKL [46F_47G_49N_50V_52G_53A_54E_55F_67L_, Q9UKT9]",-2.62,-1.85,-0.606,-0.925
"FTCNQCGRVFTQKGNLLRHIKL [46F_47T_49N_50Q_52G_53R_54V_55F_67L_, Q9UKT9]",-2.75,-3.29,-2.33,-2.08
"FHCPVCGAPFTQKGNLLRHIKL [46F_47H_49P_50V_52G_53A_54P_55F_67L_, Q9UKT9]",3.2,2.86,2.5,1.82
"FVCPVCGAPFTQKGNLLRHIKL [46F_47V_49P_50V_52G_53A_54P_55F_67L_, Q9UKT9]",1.79,3.33,2.13,3.19
"FNCDVCGAPFTQKGNLLRHIKL [46F_47N_49D_50V_52G_53A_54P_55F_67L_, Q9UKT9]",0.937,-0.417,-1.71,-1.34
"FECPVCGAPFTQKGNLLRHIKL [46F_47E_49P_50V_52G_53A_54P_55F_67L_, Q9UKT9]",1.88,-0.29,1.64,2.65
"FNCPVCGAPFTQKGNLLRHIKL [46F_47N_49P_50V_52G_53A_54P_55F_67L_, Q9UKT9]",3.41,2.62,1.33,2.25
"FNCNVCGAPFTQKGNLLRHIKL [46F_47N_49N_50V_52G_53A_54P_55F_67L_, Q9UKT9]",1,-0.317,-0.912,-0.29
"FYCNVCGAPFTQKGNLLRHIKL [46F_47Y_49N_50V_52G_53A_54P_55F_67L_, Q9UKT9]",2.95,2.35,1.69,-0.11
"FYCPVCGAPFTQKGNLLRHIKL [46F_47Y_49P_50V_52G_53A_54P_55F_67L_, Q9UKT9]",3.48,3.24,2.82,1.62
"FYCDVCGAPFTQKGNLLRHIKL [46F_47Y_49D_50V_52G_53A_54P_55F_67L_, Q9UKT9]",3.09,2.39,1.86,-0.588
"FMCPVCGAPFTQKGNLLRHIKL [46F_47M_49P_50V_52G_53A_54P_55F_67L_, Q9UKT9]",2.53,3.59,3.09,2.96
"FTCPVCGAPFTQKGNLLRHIKL [46F_47T_49P_50V_52G_53A_54P_55F_67L_, Q9UKT9]",1.88,3.16,2.41,3.03
"FWCPVCGAPFTQKGNLLRHIKL [46F_47W_49P_50V_52G_53A_54P_55F_67L_, Q9UKT9]",3.23,2.92,2.67,1.06
